In the supplement of paper PMC11732987, “Enantioselective OTUD7B fragment discovery through chemoproteomics screening and high-throughput optimisation” (Communications Chemistry, 2025):

How the values were obtained:
Assay in all cases: log2 ratio of Biotin-Ahx-Ub-VS probe labelling (compound/DMSO); higher = less target engagement, active = hit call of the paper (q ≤ 0.05, log2 ratio ≤ -1)
Details in all cases: treatment time: 3 h
[1] = compound: CCC1N(CCc2sccc12)C(=O)CCl
Summary of the method: (§1)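 HEK293T lysate (495 µg per sample, in Tris/CHAPS/IGEPAL buffer with protease inhibitors) was exposed in triplicate to compound at 50 or 200 µM, or to DMSO, for 3 h, then to Biotin-Ahx-Ub-VS (0.5 µM final) for 1 h. The labelled DUBs were enriched on NeutrAvidin, digested with LysC and trypsin, and analysed by diaPASEF LC-MS/MS. Average base-two log ratios of compound over DMSO came from median-normalised label-free quantities by unpaired t-test. Only proteins with at least 2 unique peptides were used.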

[2] = compound: CN1c2ccccc2C(CS1(=O)=O)NC(=O)CCl
Summary of the method: as §1

[3] = compound: Cl.ClCC(=O)N1CCc2ncncc2C1
Summary of the method: as §1

[4] = compound: Cl.Cn1ncc2C(CCCc12)NC(=O)CCl
Summary of the method: as §1

[5] = compound: ClCC(=O)NC1CCOc2ccccc12
Summary of the method: as §1

[6] = compound: ClCC(=O)NC1CCCc2ccccc12
Summary of the method: (§2)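 Values are average ratios of compound to vehicle from an unpaired t-test, limited to proteins with at least two unique peptides. HEK293T lysate (495 µg per sample, in Tris/CHAPS/IGEPAL buffer with protease inhibitors) was exposed in triplicate to a concentration series of compound or to vehicle for 3 h, then to Biotin-Ahx-Ub-VS at 0.5 µM final for 1 h. Labelled deubiquitinases were enriched on NeutrAvidin, digested with LysC and trypsin, and analysed by diaPASEF LC-MS/MS. Ratios are given on a log2 scale from Spectronaut label-free protein quantities normalised to the global median.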

[7] = compound: ClCC(=O)N[C@@H]1CCCc2ccccc12
Summary of the method: as §2

[8] = compound: ClCC(=O)N[C@H]1CCCc2ccccc12
Summary of the method: as §2

[9] = compound: CCC1N(CCc2cc(OC)c(Cl)cc12)C(=O)CCl
Summary of the method: as §1

[10] = compound: CCCC1N(CCc2cc(OC)c(OC)cc12)C(=O)CCl
Summary of the method: as §1

[11] = compound: CN(Cc1cccc(Br)c1)C(=O)CCl
Summary of the method: as §1

[12] = compound: CN(Cc1cccc(OCc2ccccc2C)c1)C(=O)CCl
Summary of the method: as §1

[13] = compound: CN(Cc1ccccc1)C(=O)CCl
Summary of the method: as §1

[14] = compound: COc1ccc(CN(C)C(=O)CCl)cc1
Summary of the method: as §1

[15] = compound: COc1cccc(CN(CCCc2ccccc2)C(=O)CCl)c1
Summary of the method: as §1

[16] = compound: ClCC(=O)N1CCc2cc(Cl)c(Cl)cc2C1
Summary of the method: as §1

[17] = compound: ClCC(=O)N1CCc2nc(ncc2C1)-c1ccccc1
Summary of the method: as §1

[18] = compound: ClCC(=O)N1CCc2nocc2C1
Summary of the method: as §1

[19] = compound: ClCC(=O)N1CCc2scc(Br)c2C1
Summary of the method: as §1

[20] = compound: ClCC(=O)NC(C1CCCC1)c1cccs1
Summary of the method: as §1

Measured: log2 ratio of Biotin-Ahx-Ub-VS probe labelling

USP19 (UniProt O94966)
Chain of UniProt O94966 (O94966 whole entry): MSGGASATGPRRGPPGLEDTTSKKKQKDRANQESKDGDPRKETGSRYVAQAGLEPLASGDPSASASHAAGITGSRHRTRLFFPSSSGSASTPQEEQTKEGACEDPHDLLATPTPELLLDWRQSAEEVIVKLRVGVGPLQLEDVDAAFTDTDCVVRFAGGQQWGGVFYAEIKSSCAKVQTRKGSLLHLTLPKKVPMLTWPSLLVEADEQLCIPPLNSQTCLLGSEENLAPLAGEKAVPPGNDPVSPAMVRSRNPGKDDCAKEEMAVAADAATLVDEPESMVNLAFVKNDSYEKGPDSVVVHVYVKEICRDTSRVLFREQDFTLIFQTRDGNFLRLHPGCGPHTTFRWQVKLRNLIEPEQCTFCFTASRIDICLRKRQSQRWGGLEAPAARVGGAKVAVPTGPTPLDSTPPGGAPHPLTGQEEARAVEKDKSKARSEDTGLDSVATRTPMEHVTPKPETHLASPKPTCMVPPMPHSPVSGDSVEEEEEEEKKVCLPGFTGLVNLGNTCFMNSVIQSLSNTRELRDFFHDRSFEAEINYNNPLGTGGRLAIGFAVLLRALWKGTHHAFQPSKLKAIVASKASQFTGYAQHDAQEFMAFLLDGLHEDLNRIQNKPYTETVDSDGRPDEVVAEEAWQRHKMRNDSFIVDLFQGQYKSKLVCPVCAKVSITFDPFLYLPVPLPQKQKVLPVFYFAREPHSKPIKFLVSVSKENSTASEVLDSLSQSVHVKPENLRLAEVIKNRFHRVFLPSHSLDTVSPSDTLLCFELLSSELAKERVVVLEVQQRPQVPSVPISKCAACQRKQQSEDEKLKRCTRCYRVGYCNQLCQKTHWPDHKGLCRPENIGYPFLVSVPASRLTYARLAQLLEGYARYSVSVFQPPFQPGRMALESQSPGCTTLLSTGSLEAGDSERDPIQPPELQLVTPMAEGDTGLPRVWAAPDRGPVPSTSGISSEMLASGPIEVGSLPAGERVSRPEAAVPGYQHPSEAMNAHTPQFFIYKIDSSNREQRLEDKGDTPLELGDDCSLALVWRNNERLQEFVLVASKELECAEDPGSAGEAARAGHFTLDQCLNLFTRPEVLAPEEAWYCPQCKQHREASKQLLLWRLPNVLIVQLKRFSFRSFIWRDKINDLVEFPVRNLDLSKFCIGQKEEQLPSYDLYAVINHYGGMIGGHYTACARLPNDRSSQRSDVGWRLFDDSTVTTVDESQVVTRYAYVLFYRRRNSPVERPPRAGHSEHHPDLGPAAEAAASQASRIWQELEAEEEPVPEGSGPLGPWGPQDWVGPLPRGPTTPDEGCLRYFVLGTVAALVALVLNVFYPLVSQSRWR
inactive: [1]; compound concentration: 50uM -0.285 | [1]; compound concentration: 200uM -0.845 | [2]; compound concentration: 50uM -0.191 | [2]; compound concentration: 200uM -0.286 | [3]; compound concentration: 50uM -0.264 | [4]; compound concentration: 50uM 0.00316 | [4]; compound concentration: 200uM -0.0581 | [5]; compound concentration: 50uM -0.218 | [5]; compound concentration: 200uM -0.211 | [6]; compound concentration: 0.78uM 0.0115 | [6]; compound concentration: 1.56uM 0.0325 | [6]; compound concentration: 3.13uM -0.14 | [6]; compound concentration: 6.25uM -0.00117 | [6]; compound concentration: 12.5uM -0.0872 | [6]; compound concentration: 25uM -0.173 | [6]; compound concentration: 50uM -0.131 | [6]; compound concentration: 100uM -0.081 | [6]; compound concentration: 200uM -0.216 | [7]; compound concentration: 0.78uM -0.105 | [7]; compound concentration: 1.56uM -0.0178 | [7]; compound concentration: 3.13uM -0.00588 | [7]; compound concentration: 6.25uM 0.0401 | [7]; compound concentration: 12.5uM -0.0591 | [7]; compound concentration: 25uM -0.121 | [7]; compound concentration: 50uM -0.26 | [7]; compound concentration: 100uM -0.182 | [7]; compound concentration: 200uM -0.339 | [8]; compound concentration: 0.78uM -0.0486 | [8]; compound concentration: 1.56uM -0.0156 | [8]; compound concentration: 3.13uM 0.00736 | [8]; compound concentration: 6.25uM 0.0504 | [8]; compound concentration: 12.5uM -0.0195 | [8]; compound concentration: 25uM -0.0989 | [8]; compound concentration: 50uM -0.0366 | [8]; compound concentration: 100uM -0.126 | [8]; compound concentration: 200uM -0.311 | [9]; compound concentration: 50uM -0.648 | [11]; compound concentration: 50uM -0.419 | [13]; compound concentration: 50uM -0.372 | [13]; compound concentration: 200uM -0.827 | [14]; compound concentration: 50uM -0.301 | [14]; compound concentration: 200uM -0.572 | [15]; compound concentration: 50uM -0.64 | [16]; compound concentration: 50uM -0.948 | [17]; compound concentration: 50uM -0.512 | [18]; compound concentration: 50uM -0.407 | [19]; compound concentration: 50uM -0.747 | [20]; compound concentration: 50uM -0.0897 | [20]; compound concentration: 200uM -0.299
active: [3]; compound concentration: 200uM -1.13 | [9]; compound concentration: 200uM -2.38 | [10]; compound concentration: 50uM -1.67 | [10]; compound concentration: 200uM -3.32 | [11]; compound concentration: 200uM -1.2 | [12]; compound concentration: 50uM -1 | [12]; compound concentration: 200uM -1.76 | [15]; compound concentration: 200uM -1.37 | [16]; compound concentration: 200uM -3.11 | [17]; compound concentration: 200uM -2.01 | [18]; compound concentration: 200uM -1.17 | [19]; compound concentration: 200uM -2.35

USP15 (UniProt Q9Y4E8)
Chain of UniProt Q9Y4E8 (Q9Y4E8 whole entry): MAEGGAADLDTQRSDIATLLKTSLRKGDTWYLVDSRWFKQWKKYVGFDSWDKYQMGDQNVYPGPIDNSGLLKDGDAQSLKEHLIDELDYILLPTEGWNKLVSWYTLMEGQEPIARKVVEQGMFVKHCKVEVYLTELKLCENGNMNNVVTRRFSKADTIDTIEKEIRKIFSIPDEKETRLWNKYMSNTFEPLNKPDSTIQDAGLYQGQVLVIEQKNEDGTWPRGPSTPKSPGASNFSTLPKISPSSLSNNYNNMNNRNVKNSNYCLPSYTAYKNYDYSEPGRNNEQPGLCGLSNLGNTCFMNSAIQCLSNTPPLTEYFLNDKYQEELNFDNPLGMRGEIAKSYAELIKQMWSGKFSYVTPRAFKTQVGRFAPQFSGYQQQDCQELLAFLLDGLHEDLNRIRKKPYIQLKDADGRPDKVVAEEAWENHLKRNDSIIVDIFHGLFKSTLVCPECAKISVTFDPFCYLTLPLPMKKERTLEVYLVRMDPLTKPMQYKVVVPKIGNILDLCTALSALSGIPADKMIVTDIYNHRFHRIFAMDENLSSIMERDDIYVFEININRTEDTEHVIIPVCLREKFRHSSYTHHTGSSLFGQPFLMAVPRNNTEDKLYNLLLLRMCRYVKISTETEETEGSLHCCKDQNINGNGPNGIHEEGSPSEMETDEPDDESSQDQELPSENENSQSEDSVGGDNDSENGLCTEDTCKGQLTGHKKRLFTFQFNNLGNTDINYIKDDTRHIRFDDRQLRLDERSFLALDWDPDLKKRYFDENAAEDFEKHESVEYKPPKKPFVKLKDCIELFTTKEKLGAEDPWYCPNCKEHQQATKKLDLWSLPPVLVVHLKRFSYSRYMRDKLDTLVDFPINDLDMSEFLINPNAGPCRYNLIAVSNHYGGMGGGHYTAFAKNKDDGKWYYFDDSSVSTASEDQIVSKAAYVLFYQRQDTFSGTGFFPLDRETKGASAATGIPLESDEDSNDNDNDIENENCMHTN
active: [10]; compound concentration: 200uM -1.38 | [16]; compound concentration: 200uM -1.85 | [17]; compound concentration: 200uM -1.06 | [19]; compound concentration: 200uM -1.88
inactive: [1]; compound concentration: 50uM -0.208 | [1]; compound concentration: 200uM -0.456 | [2]; compound concentration: 50uM -0.352 | [2]; compound concentration: 200uM -0.178 | [3]; compound concentration: 50uM -0.273 | [3]; compound concentration: 200uM -0.899 | [4]; compound concentration: 50uM 0.0231 | [4]; compound concentration: 200uM 0.118 | [5]; compound concentration: 50uM -0.104 | [5]; compound concentration: 200uM -0.0799 | [6]; compound concentration: 0.78uM -0.111 | [6]; compound concentration: 1.56uM 0.00504 | [6]; compound concentration: 3.13uM -0.0668 | [6]; compound concentration: 6.25uM 0.00578 | [6]; compound concentration: 12.5uM 0.00284 | [6]; compound concentration: 25uM -0.194 | [6]; compound concentration: 50uM -0.0476 | [6]; compound concentration: 100uM -0.0886 | [6]; compound concentration: 200uM -0.0894 | [7]; compound concentration: 0.78uM -0.15 | [7]; compound concentration: 1.56uM -0.0871 | [7]; compound concentration: 3.13uM -0.0689 | [7]; compound concentration: 6.25uM -0.0495 | [7]; compound concentration: 12.5uM -0.0456 | [7]; compound concentration: 25uM -0.00914 | [7]; compound concentration: 50uM -0.0377 | [7]; compound concentration: 100uM -0.0901 | [7]; compound concentration: 200uM -0.162 | [8]; compound concentration: 0.78uM -0.089 | [8]; compound concentration: 1.56uM -0.101 | [8]; compound concentration: 3.13uM -0.0661 | [8]; compound concentration: 6.25uM 0.0971 | [8]; compound concentration: 12.5uM -0.119 | [8]; compound concentration: 25uM -0.0896 | [8]; compound concentration: 50uM -0.0399 | [8]; compound concentration: 100uM -0.0575 | [8]; compound concentration: 200uM -0.135 | [9]; compound concentration: 50uM -0.143 | [9]; compound concentration: 200uM -0.873 | [10]; compound concentration: 50uM -0.696 | [11]; compound concentration: 50uM -0.321 | [11]; compound concentration: 200uM -0.664 | [12]; compound concentration: 50uM -0.611 | [12]; compound concentration: 200uM -0.533 | [13]; compound concentration: 50uM -0.368 | [13]; compound concentration: 200uM -0.462 | [14]; compound concentration: 50uM -0.242 | [14]; compound concentration: 200uM -0.334 | [15]; compound concentration: 50uM -0.289 | [15]; compound concentration: 200uM -0.43 | [16]; compound concentration: 50uM -0.407 | [17]; compound concentration: 50uM -0.105 | [18]; compound concentration: 50uM -0.404 | [18]; compound concentration: 200uM -0.641 | [19]; compound concentration: 50uM -0.779 | [20]; compound concentration: 50uM 0.0422 | [20]; compound concentration: 200uM -0.0218
